Source: PubChem
SARS PLpro yeast: blocks SARS-CoV papain-like protease in a yeast assay. AID 485353. S. cerevisiae expressing SARS-CoV PLpro, growth rescue. 330,000 tested, 0.19% active. Potency, µM (series often up to 32.9 µM), actives largely listed as activators; also: nearly all actives have a fitted effect of over 55% in size
Pf growth 48h: P. falciparum growth inhibition at 48 hours (one generation) | P. falciparum luciferase growth in erythrocytes, 48 h | Potency, µM (titrated, usually from 28.7 µM), most hits filed as inhibitors | 310,000 tested, 5.9% active | AID 504832; active = well fitted inhibition curve with a large enough effect; inconclusive = small, poorly fitted or top-dose-only effect, or another doubt; inactive = no such curve, though single readings can be large or run the other way
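Luciferase-expressing parasites in RBCs, 2% Hct / 0.1% parasitemia final; RPMI 1640 + 0.5% Albumax; 37 C, 5% CO2, one generation; luminescence read-out, lower signal = inhibition.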
Pf growth 96h: inhibits malaria parasite growth, 96 h; 320,000 tested, 6.9% active; P. falciparum luciferase reporter growth, 96 h; Potency, µM (series often up to 28.7 µM), actives largely listed as inhibitors; AID 504834; active = well fitted inhibition curve with a large enough effect; inconclusive = small, poorly fitted or top-dose-only effect, or another doubt; inactive = no such curve, though single readings can be large or run the other way
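Erythrocytes infected with luciferase-expressing P. falciparum were dispensed at 2% hematocrit and 0.05% parasitemia (final), then incubated with compounds 96 hours at 37 C in 5% CO2. Luminescence after detection reagent addition reported growth.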
Cycloheximide cs: counter-screen hit for Shiga toxin inhibitors, cycloheximide | cell reporter, cycloheximide protein synthesis inhibition counterscreen | max response, % | 300,000 tested, 12% active | AID 2314; in the data active = max response mostly above about 13%, no sharp cut-off; inactive = mostly below about 14%; also: read at 38.3 µM for the half of the compounds with a filed dose
NS1 function inh: inhibitors of influenza NS1 protein function; 270,000 tested, 0.4% active; Potency, µM (highest dose often 46.1 µM); also: actives are rising curves; nearly all actives have a fitted effect of over 50% in size
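Read-out: OD600 growth recovery of NS1-expressing budding yeast. Cells grown overnight at 30C in -URA glucose medium, washed, resuspended and diluted 1:100 in 2% galactose assay medium, pH 6.0. Same strain lacking NS1 served as positive control.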
Shiga toxin inh: inhibitors of Shiga toxin in Vero cells; AID 2315; inhibition, % at 38.7 µM; Vero cells, Shiga toxin protein synthesis inhibition reporter; 290,000 tested, 9.2% active; in the data active = inhibition mostly above about 28%, no sharp cut-off; inactive = mostly below about 43%
Of the large screens only hits and unclear results are named; the others gave an inactive call; ! = repeats disagree. An excerpt weighted towards active compounds, which were near 21% of everything screened. Unless noted, calls follow the shape of the full dose curve.

CCCCCCOc1ccc(/C(N)=N/O)cc1	Cycloheximide cs 44.1, Shiga toxin inh 61.4
Cc1cc(C(=O)Nc2cccc3ccccc23)c(C)o1	Pf growth 96h inconclusive, Cycloheximide cs 25
O=C(Nc1nccs1)Oc1ccccc1	none
O=S(=O)(c1ccccc1)c1nc(-c2ccco2)oc1Nc1ccccc1	Pf growth 48h inconclusive, Pf growth 96h inconclusive, Cycloheximide cs 25, Shiga toxin inh 90
Cc1ccc(C)c(N(CC(=O)Nc2ccccc2C(=O)NCc2ccco2)S(=O)(=O)c2ccccc2)c1	Pf growth 48h 11.7µM, NS1 function inh inconclusive
COc1ccc(NC(=O)N2CCCC(c3nc(-c4ccc(OC)cc4)no3)C2)cc1 (centres undefined)	Cycloheximide cs 40.2
O=S(=O)(c1ccc(N=C2NN=C(c3cc(F)ccc3F)CS2)cc1)N1CCOCC1	Pf growth 48h 2.3µM, Pf growth 96h inconclusive (no result: NS1 function inh)
CN(Cc1ccccc1)S(=O)(=O)c1ccc(Cl)c(C(=O)OCC(=O)NC2CCS(=O)(=O)C2)c1 (centres undefined)	none (no result: Pf growth 48h, Pf growth 96h, Cycloheximide cs, NS1 function inh, Shiga toxin inh)
COc1ccc(/C=N/OCC(=O)Nc2cc(C)on2)cc1OC	SARS PLpro yeast inconclusive
O=C(Cn1cnc2c(oc3ccccc32)c1=O)c1ccccc1	Cycloheximide cs 54, Shiga toxin inh 53
Cc1cccc(CSc2nn3c(=O)c(C)nnc3s2)c1	Pf growth 48h 10µM, Pf growth 96h inconclusive
O=C1CSC2=NCN(c3ccc4c(c3)OCO4)CN12	Cycloheximide cs 35, Shiga toxin inh 96 (no result: Pf growth 96h)
COc1ccc(-n2c(C)cc(C(=O)COc3ccc(-n4cnnn4)cc3)c2C)cc1	none
O=C(CSc1cn(Cc2ccccc2)c2ccccc12)NCc1ccc(F)cc1	Pf growth 48h inconclusive, Pf growth 96h 9.28µM
O=[N+]([O-])c1cc(-c2cnc3ccccc3n2)ccc1Oc1ccc(Br)cc1	Cycloheximide cs 29, NS1 function inh inconclusive, Shiga toxin inh 111
Cc1cc(/C=C2/C(=O)N(C)C(=S)N2C)c(C)n1C1CC1	Pf growth 48h inconclusive, Pf growth 96h inconclusive, Cycloheximide cs 14.5
CCC(=O)N/N=c1/sc2ccccc2n1C	Pf growth 96h inconclusive (no result: NS1 function inh)
Fc1cnc(N/N=C/c2ccc(-c3ccc(Br)cc3)o2)nc1N1CCOCC1	Pf growth 48h inconclusive, Pf growth 96h 5.9µM, Cycloheximide cs 34, Shiga toxin inh 58
CC(=O)Nc1ccc(NC(=O)[C@@H]2CCCN2S(=O)(=O)c2ccc3c(c2)OCCO3)cc1	none (no result: NS1 function inh)
O=C(NCCc1ccccc1)c1ccccc1NS(=O)(=O)N1CCCC1	Cycloheximide cs 33.3, Shiga toxin inh 42.6 (no result: Pf growth 96h)
COc1cccc(NC(=O)CNS(=O)(=O)c2ccc(Cl)cc2)c1	none
Cc1c(C)n(C)c2ccc(C(=O)NCCCN(C)C3CCCCC3)cc12	Pf growth 96h inconclusive
O=C(OC1Cn2c(=O)ccc(=O)n2C1)c1ccccc1	none
CCc1ccc(OCc2cnc(Cl)s2)cc1	Cycloheximide cs 28
CCN(CC)c1ccc(NC(=O)CSc2n[nH]c(-c3ccco3)n2)cc1	Pf growth 96h inconclusive (no result: Cycloheximide cs, NS1 function inh, Shiga toxin inh)
Cc1ccc(CSC2=Nc3ccccc3C3=NC(CC(=O)NCc4ccco4)C(=O)N23)cc1 (centres undefined)	Pf growth 48h 1.3µM, Cycloheximide cs 38, Shiga toxin inh 68 (no result: Pf growth 96h)
CC(C)C(NC(=O)c1ccco1)C(=O)NCc1ccc(C(=O)O)cc1 (centres undefined)	none
Cc1cc(-c2ccco2)n(CC(=O)O)n1	Pf growth 96h 6.57µM
Cc1cc2c(s1)c1cnn(Cc3ccc(Cl)cc3)c(=O)c1n2C	none (no result: SARS PLpro yeast, Pf growth 48h, Pf growth 96h, NS1 function inh)
Cn1c(=O)oc2cc(S(=O)(=O)N3CCC(C(=O)NCc4ccccc4Cl)CC3)ccc21	none
Cc1cc(OCC(=O)N2CCN(c3ccccc3)CC2)c2c(C)c(C)c(=O)oc2c1	none
CCOC(=O)c1ccc(NC(=O)c2nc[nH]c2C(=O)N[C@@H](CC(C)C)C(=O)OC(C)(C)C)cc1	Pf growth 48h 7.4µM, Pf growth 96h 9.3µM
CCN(CC)CCn1c(=N)n(CC(=O)c2ccc(Br)s2)c2ccccc21	Pf growth 48h 1.9µM, Pf growth 96h 1.9µM
CCN(CC)C(=O)c1sc(NC(=O)c2cccnc2)c(C(=O)OC)c1C	Pf growth 96h 2.9µM
O=[N+]([O-])c1ccccc1OCCN1CCOCC1	none
CCCCn1c(N)c(N(CCOC)C(=O)c2ccc(N3CCCC3)c([N+](=O)[O-])c2)c(=O)[nH]c1=O	Pf growth 48h inconclusive (no result: Cycloheximide cs, NS1 function inh, Shiga toxin inh)
NS(=O)(=O)c1ccc(CNC(=O)c2ccncc2)cc1	none
COc1ccc(C(=O)NCCNc2nc3ccc(C)cc3cc2C#N)cc1	Pf growth 48h inconclusive, Pf growth 96h 9.3µM, Cycloheximide cs 23, Shiga toxin inh 34
CC1CCc2sc3ncn4nc(C(=O)NCc5ccco5)nc4c3c2C1 (centres undefined)	none
C=C1CCN(C(C)C(=O)OCc2ccc(C)cc2)S(=O)(=O)c2ccccc21 (centres undefined)	none (no result: SARS PLpro yeast, Pf growth 48h, Pf growth 96h, NS1 function inh)
COc1cccc(/C=N/NC(=S)Nc2cccc(C(=O)O)c2)c1	Pf growth 96h inconclusive, Cycloheximide cs 36, Shiga toxin inh 95 (no result: NS1 function inh)
O=C(CCl)N1CCN(S(=O)(=O)c2ccc3c(c2)CCC3)CC1	Pf growth 48h 2.3µM, Pf growth 96h inconclusive (no result: Cycloheximide cs, NS1 function inh, Shiga toxin inh)
O=C(OCC(=O)c1ccco1)c1ccc2ncsc2c1	Cycloheximide cs 29 (no result: Pf growth 96h)
COc1ccc(/C=C/C(=O)C2C(=O)C=C(C)OC2=O)cc1O (centres undefined)	Pf growth 48h inconclusive, Pf growth 96h inconclusive, Cycloheximide cs 17
COc1ccc(OCC(=O)NCc2ccc(Cl)cc2)cc1	Pf growth 96h inconclusive (no result: Shiga toxin inh)
Cc1cc(C)nc(N/N=C/c2ccccc2OCc2ccc(Br)cc2)n1	Pf growth 48h inconclusive, Pf growth 96h inconclusive, Cycloheximide cs 29, Shiga toxin inh 79
O=C(Nc1ccccc1C(=O)N1CCCCC1)NC1CCCCC1	none
CS(=O)(=O)NCCC1=CCCCC1	none
CCC(=O)NC(Nc1sc2c(c1C(=O)OC)CCN(C)C2)(C(F)(F)F)C(F)(F)F	Pf growth 48h inconclusive, Pf growth 96h inconclusive
Cc1ccc(-c2nc(-c3ccncc3)no2)cc1C	Cycloheximide cs 51.8, Shiga toxin inh 132.9
COc1ccc(CCc2nnc(CCC(=O)NCCc3ncccc3C)o2)cc1	Cycloheximide cs 20.9
Cc1cc(C(=O)CN2C(=O)NC(C)(c3cccc(Br)c3)C2=O)c(C)n1Cc1ccco1 (centres undefined)	Pf growth 48h 1.5µM, NS1 function inh inconclusive
CCN(CC)CC(=O)Nc1sc(C)cc1C(=O)c1ccccc1	Pf growth 48h 3.29µM
Cc1ccc(CNC(=O)CSc2nc(=O)n3ccccc3n2)cc1	none (no result: Cycloheximide cs, NS1 function inh, Shiga toxin inh)
CN(CC(=O)Nc1ccc(S(=O)(=O)N2CCCC2)cc1)CC(=O)Nc1ccc(F)c(F)c1F	Pf growth 48h 10µM, Pf growth 96h inconclusive (no result: NS1 function inh)
O=c1c2ccccc2nc(/C=C/c2cc(Br)ccc2O)n1CCCO	Pf growth 48h 1.3µM, Pf growth 96h inconclusive
c1ccc2[nH]c(CSc3nccs3)nc2c1	Pf growth 96h inconclusive, Cycloheximide cs 23.3, Shiga toxin inh 75.0
CCCSc1nc(C)cc(C)c1S(=O)(=O)c1ccccc1C	Pf growth 48h inconclusive, Pf growth 96h inconclusive
CCNC(=O)[C@@H]1CCCN1C(=O)[C@H](CCCN=C(N)N)NC(=O)[C@H](CC(C)C)NC(=O)[C@@H](Cc1c[nH]c2ccccc12)NC(=O)[C@H](Cc1ccc(O)cc1)NC(=O)[C@H](CO)NC(=O)[C@H](Cc1c[nH]c2ccccc12)NC(=O)[C@H](Cc1cnc[nH]1)NC(=O)[C@@H]1CCC(=O)N1	Pf growth 48h 1.35µM, Pf growth 96h 1.51µM (no result: SARS PLpro yeast, Cycloheximide cs, NS1 function inh, Shiga toxin inh)
Cc1ccc(-c2nn(-c3ccccc3)cc2C(=O)NCCCN2CCOCC2)cc1	Cycloheximide cs 16
